Bioassay records: PubChem BioAssay, National Center for Advancing Translational Sciences (NCATS)
DRD3 antagonist – qHTS of D3 Dopamine Receptor Antagonist: qHTS; D(3) dopamine receptor (Homo sapiens), P35462; D3R cells, DiscoveRx beta-arrestin luminescence, antagonist mode; hits give low values; max response, negative = inhibition, %; 360,000 compounds, 2.5% hits; AID 652054, 2013; in the data active = max response below about -50%; inconclusive = no clear call, values can overlap the other calls
Target sequence (P35462 whole entry, looked up): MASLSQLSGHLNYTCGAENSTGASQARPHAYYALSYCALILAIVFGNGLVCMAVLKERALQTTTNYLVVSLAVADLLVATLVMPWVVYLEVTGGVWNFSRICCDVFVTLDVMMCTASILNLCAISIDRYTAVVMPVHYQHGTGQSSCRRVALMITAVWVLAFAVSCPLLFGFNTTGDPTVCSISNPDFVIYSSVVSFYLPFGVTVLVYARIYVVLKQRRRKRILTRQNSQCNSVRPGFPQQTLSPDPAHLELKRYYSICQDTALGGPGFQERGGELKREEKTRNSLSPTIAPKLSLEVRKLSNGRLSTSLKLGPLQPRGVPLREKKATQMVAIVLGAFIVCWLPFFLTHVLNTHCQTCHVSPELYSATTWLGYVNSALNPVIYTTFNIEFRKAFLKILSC
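Cells expressing the human receptor were seeded at 1500 cells/well, incubated overnight at 37 degrees C in 5% CO2, then exposed to library compounds with dopamine controls for 90 minutes at 37 degrees C before luminescent detection.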
S2 tox – Viability Counterscreen for Primary qHTS for Inhibitors of ATXN expression | S2 cells (HEK-293 line with an ATXN2-luciferase reporter) viability, CellTiter-Fluor protease fluorescence, 24 h | Potency, µM (titrated, usually from 56.7 µM), actives largely listed as cytotoxic | 400,000 compounds, 0.49% hits | AID 651635, 2014; also: nearly all actives have a fitted effect of over 40% in size
D3 ag – qHTS of D3 Dopamine Receptor Agonist: qHTS | D(3) dopamine receptor (Homo sapiens), P35462 | D3R DiscoveRx beta-arrestin cells, luminescence, 90 min | max activation, % | 410,000 compounds, 0.58% hits | AID 652048, 2013; in the data active = max activation above about 30%
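Agonist mode: compounds and dopamine controls were applied to plated cells for 90 min at 37 degrees C after an overnight attachment at 1500 cells/well. Luminescent read-out followed 30 - 60 minutes at room temperature with DiscoveRx detection reagent.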
a7 integrin act – qHTS for Activators of Integrin-Mediated Alleviation for Muscular Dystrophy; alpha7betagal myoblasts, beta-gal FDG fluorescence, 48 h; Potency, µM (titrated, usually from 38.3 µM), usual class: activators; 350,000 compounds, 0.064% hits; also: nearly all actives have a fitted effect of over 60% in size
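alpha7betagal+/- myoblasts (passage 13, 250/well) treated 48 h at 37C with compounds at 1:260 dilution of DMSO stock. Lysed, then beta-galactosidase activity read as FDG fluorescence (ex 480/em 540) after 30 min, with pre-read for autofluorescence.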
ATXN2 expr inh – Primary qHTS for Inhibitors of ATXN expression; HEK-293 ATXN2-luciferase reporter, luminescence, 24 h; Potency, µM (highest dose often 57 µM), hits mostly inhibitors; 360,000 compounds, 0.72% hits; also: nearly all actives have a fitted effect of over 55% in size
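qHTS (up to 57 uM final) was run with 24 h compound exposure of reporter cells at 37 °C. Each well was multiplexed: SteadyGlo luminescence measured ATXN2-luciferase expression after a fluorogenic Gly-Phe-AFC viability readout (25 uM final).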
IL-1B inflam inh – qHTS for Inhibitors of Inflammasome Signaling: IL-1-beta AlphaLISA Primary Screen. AID 743279, 2014. THP-1 LPS/ATP IL-1B secretion, AlphaLISA, 16 h; hits give low values. activity change, % at 57.5 µM. 360,000 compounds, 4.7% hits; in the data active = activity change below about -50%; inconclusive = mostly about -30% to -49%
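Secreted IL-1B measured by AlphaLISA bead assay after 16 h compound exposure of THP-1 cells; compounds (final up to 57.5 uM) added 1 h before LPS (250 ng/mL) and ATP (1.25 mM) stimulation; lower signal means less secretion.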
Of the large screens only hits and unclear results are named; the others gave an inactive call. The list is not random: actives were taken first. Their share in the collection is about 7%. Unless noted, calls follow the shape of the dose curve; as a rule, active = well fitted curve in the direction sought with a large enough effect; inconclusive = small, poorly fitted or top-dose-only effect, or another doubt; inactive = no such curve, though single readings can be large; an effect the other way counts as inactive or inconclusive.

CC(C)(C)[C@@H]1COC(=O)[C@H](Cc2ccc(F)cc2)CC/C=C\C[C@H](CC(=O)N(CCO)Cc2ccccc2)C(=O)N1	S2 tox inconclusive, ATXN2 expr inh inconclusive, IL-1B inflam inh inconclusive
Cc1cccc(N2CCN(C(=O)CNC(=O)C3CCCCC3)CC2)c1C	none
N#Cc1cccc2c1-c1ccccc1/C2=N/NC(N)=O	S2 tox inconclusive, ATXN2 expr inh inconclusive, IL-1B inflam inh inconclusive
O=C(C1CCN(S(=O)(=O)c2cccc3cccnc23)CC1)N1CCn2c1nc1ccccc12	DRD3 antagonist -184
COc1ccc(S(=O)(=O)Nc2cccc(-c3ccc(N4CCCC4)nn3)c2)cc1F	none (no result: DRD3 antagonist, a7 integrin act, IL-1B inflam inh)
CN(C)CC1CCCCC1OC(=O)/C=C/c1ccc(Cl)cc1Cl (stereo not given)	IL-1B inflam inh -79
COc1cc(C(=O)NC(c2ccc(Cl)cc2)c2cc(Cl)c3cccnc3c2O)cc(OC)c1OC (stereo not given)	S2 tox inconclusive, ATXN2 expr inh inconclusive (no result: DRD3 antagonist, a7 integrin act, IL-1B inflam inh)
Cc1ccc(SC[C@H](Cc2ccccc2)N2CCN(C)CCC2=O)cc1	DRD3 antagonist inconclusive
Cc1cccc(OCCNC(=O)c2ncn[nH]2)c1	none
COc1ccccc1N1CCN(S(=O)(=O)c2ccc(-c3coc(C)n3)cc2)CC1	none (no result: DRD3 antagonist, a7 integrin act, IL-1B inflam inh)
CC1=NN(c2ccc(C)c(C)c2)C(=O)/C1=C\C=C\c1ccc([N+](=O)[O-])o1	S2 tox 3.16µM, ATXN2 expr inh inconclusive, IL-1B inflam inh -70.4
Oc1ccc(C[C@@H]2CNCCN2CCc2cc(C(F)(F)F)cc(C(F)(F)F)c2)cc1	S2 tox inconclusive, ATXN2 expr inh 20µM, IL-1B inflam inh -67
CCOc1cc(CNc2ccc(O)cc2)cc(Cl)c1OCc1ccccc1	S2 tox 22µM, ATXN2 expr inh 32µM (no result: DRD3 antagonist, a7 integrin act, IL-1B inflam inh)
CC(C)Nc1nc(N)c(C(=O)C23CC4CC(CC(C4)C2)C3)s1	none (no result: ATXN2 expr inh)
O=c1[nH]cnc2sc3c(c12)CN(Cc1ccccc1)CC3	D3 ag 59.6 (no result: S2 tox)
CS(=O)(=O)Cc1cc(N2CCCC2)nc(-c2ccccc2)n1	none
NC(=O)c1cccnc1Oc1ccc(Cl)cc1Cl	a7 integrin act 10µM
COc1cc2[nH]c(=O)n(CCCCCC(=O)N3CC=C(c4ccccc4)CC3)c(=O)c2cc1OC	DRD3 antagonist inconclusive, S2 tox inconclusive, ATXN2 expr inh inconclusive, IL-1B inflam inh -73.1
O=C(CNC(=O)c1cccs1)N/N=C/c1c(F)cccc1Cl	DRD3 antagonist -51.3
O=C(CCSc1nc2ccccc2s1)N/N=C/c1c(O)ccc2ccccc12	ATXN2 expr inh 3.16µM
O=C(O)c1ccc(N=Nc2c(O)ccc3ncccc23)cc1	DRD3 antagonist -75.3 (no result: ATXN2 expr inh)
COc1ccc2[nH]c(C(=O)Nc3cccc(C)n3)cc2c1	none
CN(C)CCCN(C(=O)c1ccc(S(=O)(=O)N(C)C2CCCCC2)cc1)c1nc2ccc(Br)cc2s1	ATXN2 expr inh inconclusive, IL-1B inflam inh -83
COc1c(C)cnc(Cn2cnc3c(Cl)nc(N)nc32)c1C	ATXN2 expr inh 0.193µM (no result: DRD3 antagonist, S2 tox, D3 ag, a7 integrin act, IL-1B inflam inh)
Cc1cc(N2C(=O)C(O)=C(C(=O)c3ccco3)C2c2cccc(Cl)c2)no1 (stereo not given)	none (no result: ATXN2 expr inh)
COc1ccccc1N(CC(=O)N/N=C/c1ccccc1C(=O)O)S(C)(=O)=O	none
O=C(NNC(=O)C1COc2ccccc2O1)c1ccccc1O (stereo not given)	D3 ag 32.4
CCOc1ccc(OCC)c(NC(=O)CSc2nc3c(c(=O)n(C)c(=O)n3C)n2CC)c1	none
O=C(N1CCN(Cc2ccc3c(c2)OCO3)CC1)C(Cl)(Cl)Cl	none
O=C(CC1C(=O)NCCN1CC1CCCCC1)NC1(c2ccccc2)CC1 (stereo not given)	none
COCCNC(=O)c1c(CSc2ccccc2)noc1C(=O)NCc1ccccc1	none
O=[N+]([O-])c1c(C(Cl)Cl)nn(-c2ccccc2)c1N1CCCC1	none
CC(C)(C)[C@@H]1COC(=O)[C@H](Cc2ccc(F)cc2)C/C=C\C[C@@H](CC(=O)N(CCO)Cc2ccccc2)C(=O)N1	S2 tox inconclusive, D3 ag 42
Cc1ccc(S(=O)(=O)Cn2nnnc2C(C(C)C)N2CCSCC2)cc1 (stereo not given)	none
C(=N\NC1=Nc2cccc3cccc1c23)/c1cccnc1	IL-1B inflam inh -98
Clc1cccc(C[n+]2cc(-c3ccccc3)n3c2CCC3)c1	none
O=c1[nH]ncc2c3ccccc3n(Cc3ccccc3F)c12	DRD3 antagonist -60
COc1ccc(C(C)=O)cc1CSC(=N)N	DRD3 antagonist -54.1
NC(Cc1ccc(C(F)(F)F)cc1)c1csc(Nc2ncccn2)n1 (stereo not given)	S2 tox inconclusive, IL-1B inflam inh -53 (no result: a7 integrin act)
COc1cccc(C(C)(O)c2nc(-c3cccs3)cs2)c1 (stereo not given)	none (no result: a7 integrin act)
Cc1nc(Nc2ccccc2)sc1C(=O)c1ccccc1	IL-1B inflam inh inconclusive
CC(C)Oc1cc(F)ccc1-c1cc(C(=O)Nc2cccc(C(F)(F)F)c2)[nH]n1	S2 tox 28µM, ATXN2 expr inh inconclusive (no result: a7 integrin act)
COc1ccc(C[C@@H]2CN3C(=NC[C@@H]3Cc3ccc(O)cc3)N2C[C@H](C)NC(=O)CCC2CCCCC2)cc1	S2 tox inconclusive, IL-1B inflam inh inconclusive
COc1ccc(NC(=O)CSc2oc(-c3ccc(C)cc3)nc2S(=O)(=O)c2ccc(C)cc2)c(OC)c1	none (no result: DRD3 antagonist, a7 integrin act, IL-1B inflam inh)
Cc1ccn2c(NC3CCCC3)c(-c3ccccn3)nc2c1	S2 tox inconclusive, IL-1B inflam inh -96.2
CCc1ccc(NC(=O)c2cc3c(C)nc4ccccc4c3o2)cc1	IL-1B inflam inh -139
CCCCN1C(=O)C2C(c3ccc(OC)cc3O)NC(CC(C)C)(C(=O)O)C2C1=O (stereo not given)	none
CCCCNc1ccc2c(c1)C1CC2CCN1C(=O)OCc1ccccc1 (stereo not given)	DRD3 antagonist inconclusive
O=c1c2cn[nH]c2nc(SCc2ccccc2F)n1-c1ccc(Br)cc1	IL-1B inflam inh -149
COc1ccc(CSC(=N)N)cc1[N+](=O)[O-]	S2 tox inconclusive, IL-1B inflam inh -59.6
Cc1ccc(NC(=S)Nc2ccc(C(C)C)cc2)cc1S(=O)(=O)N1CCCCCC1	S2 tox inconclusive, ATXN2 expr inh inconclusive, IL-1B inflam inh -89
Cc1ccc(OCCCN2C(=O)C(=O)c3cc(C)ccc32)cc1	S2 tox inconclusive, IL-1B inflam inh inconclusive
